# A number with no mark means an inactive call. Activity calls are given as the source filed them. Calls follow the shape of the dose curve; as a rule, active = well fitted curve in the direction sought with a large enough effect; inconclusive = small, poorly fitted or top-dose-only effect, or another doubt; inactive = no such curve, though single readings can be large or run the other way. Peptide text beside a SMILES is read from it. * marks the point of attachment. Hexanoyl = CCCCCC(=O)*
# Test: qHTS for ATAD5 Agonist screened against the NCATS CANVASS Library (AID 1347367);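 also: luciferase reporter driven by ATAD5 which rises upon DNA damage; 0% is about no effect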
# Settings: HEK293T ATAD5-luciferase reporter, luminescence, 16 h; series mostly up to 46.1 µM; activation: at the top concentration
# Excerpt: Natural products and their derivatives continue to be wellsprings of nascent therapeutic potential. However, many laboratories have limited resources for biological evaluation, leaving their previously isolated or synthesized compounds largely or completely untested. To address this issue, the Canvass library of natural products was assembled (https://tripod.nih.gov/canvass), in collaboration with academic and industry researchers, for quantitative high-throughput screening (qHTS) across a diverse set of cell-based and biochemical assays. The pure (>85% purity by liquid chromatography/mass spectrometry [LC/MS]) Canvass library of 346 natural products were submitted by 45 academic laboratories and companies around the world. We collected pure natural products to circumvent deconvolution and structure elucidation due to time and resource limitations. The library was formatted into 1536-well plates and evaluated in 50 qHTS (in an 11-pnt concentration series) bioassays with broad scope of disease-relevant mechanisms. The resulting data set from 50 different assays was then systematically analyzed to identify overall trends and specific natural products with interesting biological activities. Reported herein are the results of each individual qHTS and their corresponding assay protocol. Human ATAD5 is a biomarker for identifying gentoxic compounds because ATAD5 protein levels increase post-transcriptionally in response to DNA damage. A cell-based assay is used to detect DNA damage inducers and genotoxic compounds as well. The assay is based upon a luciferase reporter gene under control of ATAD5 that has been stably integrated into HEK 293T cells. Luminescence intensity is proportional to ATAD5 expression. National Center for Advancing Translational Sciences (NCATS), Rockville, MD National Institute of Health (NIH), Bethesda, Maryland
# ATAD5 Agonist assay protocol: 1. In a 1536 well, tissue culture treated white solid bottom plates (Greiner Bio-One North America), 5 uL of HEK293T-ATAD5 cell solution (2000 cells / well) was dispensed using the Multidrop Combi dispenser (Thermo Fisher Scientific). 2. The assay plates were incubated for 5hr at 37C, 5% CO2 to allow the cells to acclimate and attach. 3. Controls and compounds were pin transferred (~23 nL volume) to the assay plates via Wako Pin-tool (Wako Automation, Richmond VA) equipped with a 1536 pin head. The compounds were transferred to columns 5-48 resulting in a final concentration ranging from 0.6nM to 92uM. Methyl methanesulfonate (MMS) was used as a control in various concentrations (columns 1: dose response, column2: 0.7mM, and column3: 0.6mM). DMSO (0.46% final concentration was used as a negative control. 4. The assay plates were further incubated in the dark at 37C, 5% CO2 for 16hr. 5. To measure cell viability, 1uL of CellTiter-Fluor (Promega) reagent was then added to the assay plates (column 1-48, rows 1-32). The assay plates were incubated in the dark for 1hr at 37C, 5% CO2. 6. A first readout of fluorescence signal was acquired via the ViewLux (PerkinElmer) plate reader using filter sets for AFC (380-400nmEx/505Em) and 1 second exposure setting. 7. To measure ATAD5 activation, 4uL of Amplite (AAT Bioquest) reagent was then added to the assay plates (column 1-48, rows 1-32). The assay plates were further incubated in the dark at room temperature for 30min. 8. A second readout of luminescence signal was acquired via the ViewLux plate reader using a clear emission filter, 10 second exposure setting. Fox JT1, et al. High-throughput genotoxicity assay identifies antioxidants as inducers of DNA damage response and cell death. Proc Natl Acad Sci U S A. 2012 Apr 3;109(14):5423-8.
SMILES,activation,Potency
C=C1[C@@]2(C)CC3C4(C)CCC(O)C(C)(C)C4CCC3(C)[C@]1(C(=O)OC)C(=O)C(C)(O)C2=O (stereo not given in full),-1.35%,
COc1c(O)cc(O)c2c(=O)cc(-c3ccccc3)oc12,0.902%,
CC(C)=CCC[C@]12c3cc4c(cc3CC[C@@]1(C)[C@H](C)CC[C@@H]2O)[nH]c1ccccc14,-1.68%,
C=C[C@]1(C)CC[C@@H]([C@H](C)C(=O)/C=C/C(C)(C)O)O1,-0.41%,
C=C(C)CC[C@H](Cc1c(O)cc(O)c2c1O[C@H](c1ccc(O)cc1)CC2=O)C(=C)C,-1.49%,
O=c1cc(-c2ccc(O)c(O)c2)oc2cc(O[C@@H]3O[C@H](CO)[C@@H](O)[C@H](O)[C@H]3O)cc(O)c12,8.34%,
O=Cc1ccc2n1C[C@]1(OC2)O[C@H](CO)[C@@H](O)[C@@H]1O,1.07%,
C=C1CC[C@@H](Br)C(C)(C)[C@]12CC=C(C)C(=O)C2,-0.781%,
COc1ccc([C@@H]2CC(=O)c3c(cc(O)c(C/C=C(\C)CCC=C(C)C)c3O)O2)cc1,-1.01% [at 9.19 µM],
CC[C@@H](c1cc(OC)c(OC)cc1OC)[C@H](C)[C@@H](/C(C)=C/c1cc(OC)c(OC)cc1OC)c1cc(OC)c(OC)cc1OC,,inactive
C/C=C1/CN2C3CC1C1C=CC(=O)N4c5ccccc5[C@@]3(C[C@@H]2C2=C[C@H]3C5CC6N(CC[C@@]67c6ccccc6N(C2=O)[C@@H]37)C/C5=C/C)[C@H]14 (stereo not given in full),-6.92%,
CC(C)=CC[C@H]1C[C@@]2(CC=C(C)C)C(=O)[C@](CC=C(C)C)(C(=O)C(C(=O)c3ccccc3)=C2O)C1(C)C,-3.16%,
CC1(C)CC[C@]2(CO)CC[C@]3(C)C(=CCC4[C@@]5(C)CC[C@H](O)C(C)(C)C5CC[C@]43C)C2C1 (stereo not given in full),-0.899%,
C[C@H](c1cnc(N)[nH]1)c1ccc(O)c2[nH]cc(-c3cnc(-c4c[nH]c5ccccc45)c(=O)[nH]3)c12,-1.86%,
Cc1cc(O)cc2c1C(=O)c1c(O)cc(O)cc1C2=O,-0.796%,
CC[C@@H]1[C@H](C)[C@H](c2cc(OC)c(OC)cc2OC)[C@@H](C)[C@H](c2cc(OC)c(OC)cc2OC)[C@]12C=C(OC)C(=O)C=C2OC,2.49%,
COc1ccc2[nH]c3c(c2c1)CCN1C[C@H]2C[C@@H](OC(=O)c4cc(OC)c(OC)c(OC)c4)[C@H](OC)[C@@H](OC)[C@H]2C[C@H]31,4.08%,
C=C[C@](Cl)(CBr)CCC=C(C)C,-0.721%,
CCCCCC(=O)N[C@@H](CC(C)C)C(=O)N[C@H](C=O)CCC(=O)O (Hexanoyl-Leu-Glu-aldehyde),1.31%,
O[C@H]1C=C2[C@H]3CN(Cc4cc5c(cc43)OCO5)[C@H]2C[C@@H]1O,8.32%,

SMILES,activation,Potency
COc1c(O)cc2c(c1O)C(=O)c1c(coc1C)C2=O,-0.592%,
C=C1C(=O)O[C@H]2[C@H]1CCC(C)=C1CC[C@@](C)(O)[C@@H]12,-6.35%,
C[C@@]12C[C@@H](C[C@@H]3C(=O)O[C@@H](c4ccoc4)[C@H](OC(=O)c4ccccc4)[C@@H]31)OC2=O,1.29%,
COc1cc2ccc(=O)oc2c(O)c1O[C@@H]1O[C@H](CO)[C@@H](O)[C@H](O)[C@H]1O,-0.492% [at 27.5 µM],
C[C@]12CCC[C@](C)(C(=O)O)[C@@H]1CC[C@@]1(C)c3cocc3CC[C@H]21,1.79%,
C=C[C@@](C)(O)CC[C@@H]1[C@@]2(C)CCCC(C)(C)[C@@H]2CC[C@@]1(C)O,-1.32%,
C/C=C(/C)c1cc(O)c(C)c2c1Oc1cc(O)cc(C)c1C(=O)O2,0.301%,
CN1CC[C@@]2([C@@]34CCN(C)[C@@H]3Nc3ccccc34)c3ccccc3N[C@@H]12,-0.552%,
CC1=C2CC[C@]3(C)[C@H](CC=C4[C@@H]5CC(C)(C)CC[C@@H]5C(=O)[C@H](O)[C@]43C)[C@@]2(C)C=C(O)C1=O,-1.41%,
C/C=C/C1C=CC2CC(C)CC(C)C2C1C(=O)CC(=O)NC(CO)C/C=C/CCCCC (stereo not given),-2.83%,
CO/C=C/C(=O)c1cc2cnc3c(N)cc(=NC(=O)C(C)C)c([nH]1)c23,-6.64%,
O=C1CC(c2ccc(O)cc2)Oc2ccccc21 (stereo not given),15.7%,
COC(=O)c1cc2cc3c(c(O)c2c(=O)o1)OC1(CC3)CC2=C(O1)C(=O)c1c(O)c(OC)cc(OC)c1C2=O (stereo not given),20.4%,
C[C@H](CCC(O)C(C)(O)CO)[C@@]1(O)CC[C@@]2(C)C3=C(CC[C@@]21C)[C@@]1(C)CCC(OC(=O)CCC(=O)O)C(C)(C)[C@@H]1CC3 (stereo not given in full),-0.457%,
C=C1C[C@]23C=CC(=O)[C@@](C)(CCCC(C)C(=O)N[C@@H](CO)C(=O)O)[C@@H]2C[C@@H]1CC3 (stereo not given in full),2.01%,
C=C(Cl)[C@](Cl)(CBr)CC[C@@H](Br)C(C)(C)Cl,-6.86%,
CC[C@H](O)CCCCC[C@@H]1NC(=O)[C@H]2CCCCN2C(=O)[C@H]([C@H](C)CC)NC(=O)[C@H](Cc2cn(OC)c3ccccc23)NC1=O,14.1%,
Oc1ccc(C2Oc3cc(O)c4c(c3[C@@H]2c2cc(O)cc(O)c2)[C@H]2C(c3ccc(O)cc3)c3c(O)cc5c(c3[C@H]2C4c2ccc(O)cc2)[C@H](c2cc(O)cc(O)c2)C(c2ccc(O)cc2)O5)cc1 (stereo not given in full),-0.522%,
C=C[C@@]1(C)CC[C@@H]([C@H](C)C(C)=O)O1,-1.05%,
C[n+]1cc2cc(C(N)=O)[nH]c3c(=N)c(Cl)c(N)c1c23,-1.58%,

# Reference: PubChem BioAssay (NCATS)
